Reference: PubChem BioAssay AID485346 (Sanford-Burnham Center for Chemical Genomics, 2010)
The whole screen tested about 330,000 compounds, of which about 10,000 (3%) were called active. This excerpt belongs to a sample that is enriched for actives. Values without a mark were called inactive.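 Rule for the calls: active = inhibition of at least 50% at 8 µM in the primary screen; inactive = the rest.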

target: Protein Mdm4 (Homo sapiens) + E3 ubiquitin-protein ligase Mdm2 (Homo sapiens) (UniProt O15151+Q00987); assay: disruptors of Mdm2/MdmX RING complex – cell-based, luminescence, split luciferase, SaOS-2, uHTS, primary screen (AID 485346); details: SaOS-2 split-luciferase Mdm2/MdmX complementation, at 8 µM, active compounds read high
Sequence (O15151 whole entry, looked up): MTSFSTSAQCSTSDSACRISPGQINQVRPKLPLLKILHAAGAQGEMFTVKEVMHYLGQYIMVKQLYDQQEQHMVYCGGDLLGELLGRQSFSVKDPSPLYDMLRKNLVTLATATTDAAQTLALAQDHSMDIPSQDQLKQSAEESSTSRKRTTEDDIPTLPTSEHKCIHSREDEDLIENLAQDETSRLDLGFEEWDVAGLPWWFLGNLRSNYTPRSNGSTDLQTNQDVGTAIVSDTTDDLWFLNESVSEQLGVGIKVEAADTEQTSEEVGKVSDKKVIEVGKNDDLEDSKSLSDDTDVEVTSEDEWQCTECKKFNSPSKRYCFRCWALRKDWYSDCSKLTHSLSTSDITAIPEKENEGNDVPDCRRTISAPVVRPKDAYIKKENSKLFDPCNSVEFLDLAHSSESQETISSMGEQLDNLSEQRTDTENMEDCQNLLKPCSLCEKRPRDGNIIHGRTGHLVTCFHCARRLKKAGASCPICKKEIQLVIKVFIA
Sequence (Q00987 whole entry, looked up): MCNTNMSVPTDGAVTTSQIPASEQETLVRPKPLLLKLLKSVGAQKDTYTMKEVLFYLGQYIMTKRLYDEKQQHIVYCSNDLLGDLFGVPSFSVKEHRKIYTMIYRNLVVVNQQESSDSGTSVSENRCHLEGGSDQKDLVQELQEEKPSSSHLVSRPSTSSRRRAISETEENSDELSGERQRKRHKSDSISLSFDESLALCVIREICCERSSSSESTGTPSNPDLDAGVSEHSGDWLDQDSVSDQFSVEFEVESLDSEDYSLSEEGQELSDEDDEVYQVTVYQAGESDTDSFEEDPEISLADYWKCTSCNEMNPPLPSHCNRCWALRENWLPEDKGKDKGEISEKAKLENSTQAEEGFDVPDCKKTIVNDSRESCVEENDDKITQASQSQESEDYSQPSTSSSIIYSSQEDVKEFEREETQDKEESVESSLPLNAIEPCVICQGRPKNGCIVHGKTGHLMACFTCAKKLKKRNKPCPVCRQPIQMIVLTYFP

Compound	inhibition
Cc1ccc(C(=O)Nc2sc(Cc3ccc4c(c3)OCO4)c(C)c2C(N)=O)cc1	75.3% (active)
O=c1c2c(ncn1Cc1ccccc1)nc1n2CCC1	19.7%
CC(=O)NCCc1ccc(S(=O)(=O)Nc2ccc(C)c(S(=O)(=O)N3CCOCC3)c2)cc1	2.62%
CCn1nc(C(=O)NNC(=O)C2CSC3(C)CCC(=O)N23)c2ccccc2c1=O (stereo unspecified)	25.6%
COC(=O)CN1C(=O)[C@H]2[C@@H](/C=C/c3ccccc3)N3C(=O)CN(CC4CC4)C(=O)[C@@]3(Cc3ccccc3)[C@H]2C1=O	-8.09%
O=C(Nc1nnc(-c2ccccc2)o1)c1cc(-c2cccs2)nc2ccccc12	51% (active)
COc1ccc(NC(=O)c2sc3nc(C)nc(N4CCN(c5ccccn5)CC4)c3c2C)c(OC)c1	36.5%
CC1=C(C/C=C(\C)CCCC(C)CCCC(C)CCCC(C)C)C(=O)c2ccccc2C1=O (stereo unspecified)	-7.28%
COc1ccc(OC)c(S(=O)(=O)NCCC(C)C)c1	22.1%
O=C(CN1CCN(C2CCCCC2)CC1)Nc1ccccc1N1CCCCC1	20%
CS(=O)(=O)c1ccc2nc(NC(=O)c3ccc(Cl)nc3)sc2c1	20.5%
O=C(C[C@H]1C/C=C\C[C@@H](NC(=O)OCC2c3ccccc3-c3ccccc32)C(=O)O[C@@H](c2ccccc2)CNC1=O)N[C@H](CO)Cc1ccccc1	99.8% (active)
Cc1ccc(C(=O)O)cc1NC(=O)c1ccc(Cn2nc(C)c(Cl)c2C)o1	2.65%
CCOc1cc(/C=N/NC(=O)c2ccc(CSc3nncn3C)cc2)ccc1OCC(=O)N1CCOCC1	-20%
CCN(CCCNC(=O)CSc1cc(=O)n(C)c2cc(Cl)ccc12)Cc1ccccc1	54.7% (active)
O=C(OCc1cc(=O)n2ccsc2n1)C1(c2ccc(Cl)cc2)CC1	-13.2%
CCOC(=O)C1=C(NC(=S)NC(=O)c2ccccc2)c2ccccc2CC1(C)C	51.4% (active)
Cc1ccc2nc(NC(=O)C3CSC4(C)CCC(=O)N34)sc2c1 (stereo unspecified)	11.9%
O=C(N/N=C/c1cccnc1)c1ccc(NC(=O)c2ccc(F)cc2)cc1	-2.66%
CN(C)c1ccc(-n2cccc2/C=C2/SC(=Nc3ccc(F)cc3)NC2=O)cc1	53.3% (active)
Cc1nc(N2CCN(c3ccccn3)CC2)c2c(C)c(C(=O)Nc3ccc(F)c(Cl)c3)sc2n1	61.2% (active)

Compound	inhibition
O=C(CCCN1C(=O)/C(=C\c2ccco2)SC1=S)Nc1cccc2ccccc12	86.5% (active)
C=CCSc1nnc(NC(=O)c2ccc(NC(C)=O)cc2)s1	-18.8%
C[C@]12c3[nH]c4ccc(Cl)cc4c3CCN1C(=O)[C@@H](CC(=O)NCCCn1ccnc1)C[C@@H]2C(=O)N1CCOCC1	4.12%
COC(=O)C1CCN(C(=O)NC2CC(=O)N(c3ccc4c(c3)OCCO4)C2)CC1 (stereo unspecified)	-29.9%
CCn1c(/C=C/c2ccc([N+](=O)[O-])o2)nc2ccccc2c1=O	46.9%
COc1ccc(-c2nn(C)c(=O)c3ccccc23)cc1CNC(=O)C1CCCCC1	13%
OC(CN=c1sc2ccccc2n1CC(O)COc1ccccc1)COc1ccccc1 (stereo unspecified)	33.4%
O=C(Nc1cccc(C(F)(F)F)c1)c1ccc(N2CCNCC2)c([N+](=O)[O-])c1	52.8% (active)
Cc1ccc(C(C(=O)NCC2CCCO2)N(C(=O)c2snc(C(N)=O)c2N)c2ccc(C(C)C)cc2)o1 (stereo unspecified)	-3.18%
CCCN1CCN(C(=O)CCCNC(=O)c2ccc(Cl)cc2)CC1	-0.622%
CC(C)c1nc(CNC(=O)CC2C(=O)NCCN2Cc2ccoc2)cs1 (stereo unspecified)	17%
CCCSc1ccc([C@H]2N[C@@](Cc3ccccc3)(C(=O)OC)[C@H]3C(=O)N(C)C(=O)[C@@H]23)cc1	42.6%
Cn1c(C(=O)NCCCN2CCN(c3cccc(Cl)c3)CC2)cc2c(=O)n(C)c3ccccc3c21	76.9% (active)
NC(=O)COc1ccc(C23CC4CC(CC(C4)C2)C3)cc1	-45%
COc1cccc(C2=CC(=O)C[C@H](c3ccc(F)cc3)C2)c1OC	11.8%
Cc1nc(Nc2ccc3c(c2)OCCO3)c2nnn(Cc3ccccc3Cl)c2n1	32.4%
Cc1ccsc1/C=N/Nc1ccc(Cl)nn1	-10.7%
NC(=O)CC(NC(=O)Cc1ccc(Br)cc1)c1ccc(NC2CC3CCC2C3)c([N+](=O)[O-])c1 (stereo unspecified)	9.79%
Cc1cc(C)n2nc(C(=O)Nc3cccc(S(=O)(=O)N4CCOCC4)c3)nc2n1	7.78%
COc1ccc(-c2nnc(SCC(=O)c3ccc4c(c3)OCCO4)o2)cc1	17.3%
CC[C@H]1CN2CCc3cc(OC)c(OC)cc3[C@@H]2C[C@@H]1C[C@H]1NCCc2cc(OC)c(OC)cc21	91.7% (active)

Compound	inhibition
Cc1ccc(C)c(N2CCN(C(=O)CCCCCn3c(=S)[nH]c4ccc(N5CCOCC5)cc4c3=O)CC2)c1	85.6% (active)
COc1ccc(S(=O)(=O)N2CCOCC2)cc1NC(=O)c1ccc(OCC(C)C)c(OC)c1	38.4%
CCc1cc2c(=O)n(-c3ccccc3)c(SCC(=O)O)nc2s1	0.424%
Cc1ccc(C(=O)NCCNC(=O)c2cnccn2)cc1	18.3%
NC(N)=N/N=C/c1ccc(OCc2ccc(Cl)cc2Cl)cc1	97.6% (active)
CCN(CC)CCCN=Cc1c(O)n(-c2ccc(C)cc2)c(=O)c2ccccc12	-22.5%
CC(=O)NC(Cc1ccccc1)C(=O)NC1CCN(c2ncccc2[N+](=O)[O-])CC1 (stereo unspecified)	20.8%
CC(C)(C)[C@H]1C=C(C(=O)NCc2ccccc2)O[C@@H](OCc2ccc(CO)cc2)C1	29.5%
CCOc1ccc2c(c1)c(=O)c(S(=O)(=O)c1ccc(C)cc1)cn2CC	5.7%
CC(OC(=O)c1cc2ccccc2o1)C(=O)Nc1ccc(N2CCOCC2)cc1 (stereo unspecified)	11.3%
CCc1ccc(NC2Nc3cc(C)nn3S2)cc1 (stereo unspecified)	-161%
CC(=N\NC(=O)c1cc(Br)ccc1O)/C(=N/O)C(=O)Nc1ccccc1	36.7%
O=C(CCC(=O)N1CCCC1)Nc1ccc([N+](=O)[O-])cc1	8.85%
COc1cc(/C=C/C(=O)OCC(=O)c2ccccc2)cc(OC)c1OC	20.5%
CC1(C)CCSC(/C=C/c2ccccc2)=N1	85.2% (active)
COC(=O)C1=CN(C)C=C(C(=O)OC)C1c1ccc(Cl)cc1Cl	67.5% (active)
COC(=O)C1=C(Nc2ccc(OC)cc2)C=C(C)C(C(=O)OC)C1c1ccc(C)cc1 (stereo unspecified)	19.4%
O=C(Cc1ccccc1)N1N=C(c2ccncc2)CC1(O)C(F)(F)F (stereo unspecified)	13.3%
COc1ccc(Nc2nnc(C)c3ccccc23)cc1	5.02%
O=C(N/N=C\c1cc2c(cc1Cl)OCO2)c1ccc(Br)s1	87.3% (active)
CCO[C@@H]1OC(C(=O)NCc2nc3ccccc3[nH]2)=C[C@H](C2CCCCC2)[C@H]1CCCO	18.5%

Compound	inhibition
Cc1ccc(-n2c(SCC(=O)NCCC3=CCCCC3)nc3n[nH]c(C)c3c2=N)cc1Cl	28.5%
O=C(CCNC(=O)c1ccccc1)NN=Cc1ccc(Br)o1	5.26%
COc1ccc(-c2nc3n(c(=O)c2C#N)CCS3)c(OC)c1	1.98%
COc1ccc(/C=C2/SC(=O)N(CCCCCC(=O)Nc3ccccc3C(=O)O)C2=S)cc1	-4.65%
CC(Sc1nnc(-c2ccccc2F)n1C1CC1)C(N)=O (stereo unspecified)	2.33%
CCC(C)NC(=O)c1ccc(N2CCC3(CC2)OCCO3)c([N+](=O)[O-])c1 (stereo unspecified)	10.6%
COc1ccc(CC(NC(C)=O)C(=O)NC2CCN(C(=O)c3ccc(Cl)cc3)CC2)cc1 (stereo unspecified)	7.62%
CCc1nc(C)cn1S(=O)(=O)c1cc(OC)c(C)cc1C	8.72%
O/N=C(\C[n+]1ccccc1)c1ccc(Br)cc1	17%
CN(C)CCCNC(=O)/C=C/c1ccc(OCc2c(F)cccc2Cl)cc1	41.4%
COc1ccc(-c2nnc(SC(=O)N3c4ccccc4Sc4ccccc43)o2)cc1	69.1% (active)
Brc1ccc(C2=CC(c3ccco3)n3ncnc3N2)cc1 (stereo unspecified)	11.6%
Cc1cc([N+](=O)[O-])nn1CCCC(=O)Nc1cccnc1Cl	21.4%
Cc1ccc(C)c(N2CCN(C(=O)CCCCn3c(=O)[nH]c4ccccc4c3=O)CC2)c1	8.89%
O=C1CCC[C@@H]2CC(N3CCCCC3)C[C@@H]3CCN1[C@H]23 (stereo partly specified)	-0.366%
CN(C)c1ccc(/C=C/C(=O)c2ccc(C(C)(C)C)cc2)cc1[N+](=O)[O-]	30.9%
CCOc1cnc(C(=O)NNC(=O)c2ccccc2Br)o1	-14.2%
O=c1c([N+](=O)[O-])cccn1Cc1ccc(F)cc1Cl	10.4%
